Holding throughout (parameters): scale not given: direction of the effect not stated beside the values
Test [1] concerns the target Protein translocase subunit SecA (Escherichia coli (strain K12)) (UniProt P10408). Kind of test: Assay to Identify E. coli SecA ATPase Inhibitors. Conditions: 30 µM. The class given is functional.
Test [2] deals with T1, Ubiquitin-activating enzyme e1, putative (Leishmania donovani (strain BPK282A1)) (UniProt E9BSI1).
T1 sequence (whole entry): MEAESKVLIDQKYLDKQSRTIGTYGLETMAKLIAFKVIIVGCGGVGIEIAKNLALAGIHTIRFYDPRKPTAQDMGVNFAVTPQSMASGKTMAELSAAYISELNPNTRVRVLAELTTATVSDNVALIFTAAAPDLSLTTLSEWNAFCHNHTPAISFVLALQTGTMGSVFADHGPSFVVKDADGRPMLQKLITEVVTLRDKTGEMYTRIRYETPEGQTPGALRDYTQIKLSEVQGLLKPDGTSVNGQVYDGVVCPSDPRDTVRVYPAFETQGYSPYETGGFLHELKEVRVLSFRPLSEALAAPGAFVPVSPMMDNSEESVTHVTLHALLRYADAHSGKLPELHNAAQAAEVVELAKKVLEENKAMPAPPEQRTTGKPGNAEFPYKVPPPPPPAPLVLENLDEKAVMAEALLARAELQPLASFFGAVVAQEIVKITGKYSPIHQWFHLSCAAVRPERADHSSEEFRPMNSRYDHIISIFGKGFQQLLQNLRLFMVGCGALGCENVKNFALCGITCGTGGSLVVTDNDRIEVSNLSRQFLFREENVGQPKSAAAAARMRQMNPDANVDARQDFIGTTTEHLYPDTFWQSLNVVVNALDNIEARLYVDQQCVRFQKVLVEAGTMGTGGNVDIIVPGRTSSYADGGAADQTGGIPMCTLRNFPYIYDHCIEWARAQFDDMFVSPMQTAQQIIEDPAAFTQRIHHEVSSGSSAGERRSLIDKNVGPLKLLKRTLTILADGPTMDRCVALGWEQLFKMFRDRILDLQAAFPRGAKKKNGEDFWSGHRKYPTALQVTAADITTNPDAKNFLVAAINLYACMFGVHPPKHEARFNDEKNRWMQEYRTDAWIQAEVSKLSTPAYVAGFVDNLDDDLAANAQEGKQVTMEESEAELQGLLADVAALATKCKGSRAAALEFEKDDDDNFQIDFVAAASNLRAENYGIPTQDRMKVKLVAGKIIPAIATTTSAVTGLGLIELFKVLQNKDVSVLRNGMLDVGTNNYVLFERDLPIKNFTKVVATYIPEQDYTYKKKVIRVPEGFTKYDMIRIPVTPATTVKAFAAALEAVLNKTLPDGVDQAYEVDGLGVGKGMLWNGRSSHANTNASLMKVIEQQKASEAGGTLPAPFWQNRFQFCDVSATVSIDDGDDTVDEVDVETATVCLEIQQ
Kind of test: Leishmania donovani Ubiquitin Activating Enzyme (LdE1). Conditions: 30 µM. The class given is functional.

Test [3] has as its target AMP-activated protein kinase, AMPK (Homo sapiens) (UniProt P54646+O43741+P54619+Q9UGJ0+Q9Y478+Q13131+Q9UGI9). The test is described as follows: AMP-dependent Kinase enzyme assay. An in vitro enzyme assay that detects ADP turnover that is directly proportional to AMPK activity. This uses naive AMPK that is activated during the assay with MK-8722. The class given is functional. The conditions noted are these: 30 µM.

Test [4] addresses Sialic acid-binding Ig-like lectin 9 (Homo sapiens) (UniProt Q9Y336). Kind of test: Hs-Siglec9 ALPHAscreen SOP 20170721. Conditions: 10 µM. (Alpha assays give light when donor and acceptor beads are brought close together.)
For test [5], the system named is Trypanosoma cruzi. Kind of test: Trypanosoma cruzi phosphomannomutase and mannose-1-phosphate guanylyltransferase assay. The class given is functional. The conditions noted are these: 10 µM.
Test [6] concerns the target T2, Arginase-2, mitochondrial (Homo sapiens) (UniProt P78540).
T2 sequence (whole entry): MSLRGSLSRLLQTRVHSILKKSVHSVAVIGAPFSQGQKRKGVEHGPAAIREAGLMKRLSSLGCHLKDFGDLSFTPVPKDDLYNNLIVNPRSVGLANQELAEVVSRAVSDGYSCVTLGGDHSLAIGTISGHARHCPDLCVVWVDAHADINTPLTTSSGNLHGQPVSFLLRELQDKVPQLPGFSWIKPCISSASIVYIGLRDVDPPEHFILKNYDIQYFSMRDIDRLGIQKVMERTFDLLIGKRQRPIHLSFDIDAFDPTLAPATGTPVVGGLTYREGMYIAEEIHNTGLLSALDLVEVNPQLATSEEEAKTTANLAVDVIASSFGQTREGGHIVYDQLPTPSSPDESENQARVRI
Kind of test: in vitro enzyme assay to detect the production of urea directly proportional to the activity of Arginase II. Further: in the data most compounds retested in dose-response had high values. Conditions: 33.3 µM. It counts as functional.

For test [7], the target named is T3, Proteasome subunit beta (Trypanosoma cruzi) (UniProt O96673).
T3 sequence (whole entry): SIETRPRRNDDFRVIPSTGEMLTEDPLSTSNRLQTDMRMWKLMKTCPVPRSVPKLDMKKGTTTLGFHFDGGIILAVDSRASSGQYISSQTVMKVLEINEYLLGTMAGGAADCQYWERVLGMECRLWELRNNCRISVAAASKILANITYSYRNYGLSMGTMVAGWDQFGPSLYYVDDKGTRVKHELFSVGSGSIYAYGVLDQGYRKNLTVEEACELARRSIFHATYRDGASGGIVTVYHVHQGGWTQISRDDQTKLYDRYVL
The test is described as follows: Trypanosoma cruzi proteasome chymotrypsin-like activity (TcProtChymo) assay. Further: in the data most compounds retested in dose-response had high values. It counts as functional. The conditions noted are these: 9.37 µM.

Test [8] is filed under the species Homo sapiens. Kind of test: To identify inhibition of the IFN signalling (Jak-Stat) pathway via expression of an eGFP reporter gene under the control of an IFN-stimulated response element (ISRE) containing MxA promoter. It counts as functional. The conditions noted are these: 30 µM.
The target in test [9] is T4, Tyrosyl-tRNA synthetase, putative (Trypanosoma cruzi (strain CL Brener)) (UniProt Q4DSP6).
T4 sequence (whole entry): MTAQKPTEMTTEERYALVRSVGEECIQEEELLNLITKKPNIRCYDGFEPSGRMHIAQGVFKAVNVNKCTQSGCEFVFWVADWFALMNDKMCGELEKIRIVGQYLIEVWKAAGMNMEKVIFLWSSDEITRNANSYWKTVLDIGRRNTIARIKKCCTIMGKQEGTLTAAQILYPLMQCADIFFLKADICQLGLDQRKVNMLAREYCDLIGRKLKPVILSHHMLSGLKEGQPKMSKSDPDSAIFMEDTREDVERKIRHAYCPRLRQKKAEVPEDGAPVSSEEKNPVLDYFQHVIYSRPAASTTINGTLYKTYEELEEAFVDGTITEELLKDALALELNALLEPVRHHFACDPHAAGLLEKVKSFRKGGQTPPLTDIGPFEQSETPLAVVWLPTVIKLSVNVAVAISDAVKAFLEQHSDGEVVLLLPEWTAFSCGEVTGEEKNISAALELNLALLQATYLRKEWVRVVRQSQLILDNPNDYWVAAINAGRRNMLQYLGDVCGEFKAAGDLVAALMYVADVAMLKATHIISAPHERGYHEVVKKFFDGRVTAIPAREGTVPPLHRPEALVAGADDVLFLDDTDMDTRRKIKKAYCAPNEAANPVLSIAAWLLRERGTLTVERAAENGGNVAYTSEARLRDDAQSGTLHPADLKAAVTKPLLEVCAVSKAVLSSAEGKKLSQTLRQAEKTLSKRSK
Kind of test: Trypanosoma cruzi tyrosyl tRNA synthetase (TcYRS) _High Tyrosine SOP. Further: in the data most compounds retested in dose-response had high values. The class given is functional. The conditions noted are these: 30 µM.

Test [10] addresses T4, Tyrosyl-tRNA synthetase, putative (Trypanosoma cruzi (strain CL Brener)). Kind of test: Trypanosoma cruzi tyrosyl tRNA synthetase (TcYRS) SOP. It counts as functional. Conditions: 30 µM.
Test [11] has as its target Chromo domain-containing protein 1 (Saccharomyces cerevisiae (strain ATCC 204508 / S288c) (Baker's yeast)) (UniProt P32657). Kind of test: ScCHD-1 Enzyme Inhibition Assay. Further: in the data most compounds retested in dose-response had high values. It counts as functional. Conditions: 30 µM.

The structures appear in SMILES notation. For some of these results: Potency and affinity values are given separately.

Chain of Protein translocase subunit SecA (Escherichia coli (strain K12)) (P10408 whole entry): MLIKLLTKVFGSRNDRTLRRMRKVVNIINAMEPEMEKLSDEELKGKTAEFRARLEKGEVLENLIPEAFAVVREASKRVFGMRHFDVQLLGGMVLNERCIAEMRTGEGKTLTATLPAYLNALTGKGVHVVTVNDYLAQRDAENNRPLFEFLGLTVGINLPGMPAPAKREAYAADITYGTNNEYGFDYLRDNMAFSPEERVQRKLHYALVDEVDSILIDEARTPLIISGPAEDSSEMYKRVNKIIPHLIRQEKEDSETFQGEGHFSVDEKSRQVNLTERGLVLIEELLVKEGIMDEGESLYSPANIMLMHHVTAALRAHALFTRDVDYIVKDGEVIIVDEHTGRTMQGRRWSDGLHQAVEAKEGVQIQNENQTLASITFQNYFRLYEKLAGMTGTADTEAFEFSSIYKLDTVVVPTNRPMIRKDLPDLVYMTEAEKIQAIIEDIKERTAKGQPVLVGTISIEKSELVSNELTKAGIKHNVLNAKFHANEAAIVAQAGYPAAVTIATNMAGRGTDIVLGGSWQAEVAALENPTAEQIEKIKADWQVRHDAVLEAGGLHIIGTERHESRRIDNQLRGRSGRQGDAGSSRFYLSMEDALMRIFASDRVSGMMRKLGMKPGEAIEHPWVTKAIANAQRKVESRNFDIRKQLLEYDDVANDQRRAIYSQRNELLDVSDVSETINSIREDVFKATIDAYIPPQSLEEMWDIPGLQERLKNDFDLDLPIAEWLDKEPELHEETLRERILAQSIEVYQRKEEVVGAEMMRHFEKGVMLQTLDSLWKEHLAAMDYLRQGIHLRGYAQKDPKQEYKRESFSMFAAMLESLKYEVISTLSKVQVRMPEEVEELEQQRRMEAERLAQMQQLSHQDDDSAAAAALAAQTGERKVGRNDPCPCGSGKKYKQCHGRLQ
Chain of Sialic acid-binding Ig-like lectin 9 (Homo sapiens) (Q9Y336 whole entry): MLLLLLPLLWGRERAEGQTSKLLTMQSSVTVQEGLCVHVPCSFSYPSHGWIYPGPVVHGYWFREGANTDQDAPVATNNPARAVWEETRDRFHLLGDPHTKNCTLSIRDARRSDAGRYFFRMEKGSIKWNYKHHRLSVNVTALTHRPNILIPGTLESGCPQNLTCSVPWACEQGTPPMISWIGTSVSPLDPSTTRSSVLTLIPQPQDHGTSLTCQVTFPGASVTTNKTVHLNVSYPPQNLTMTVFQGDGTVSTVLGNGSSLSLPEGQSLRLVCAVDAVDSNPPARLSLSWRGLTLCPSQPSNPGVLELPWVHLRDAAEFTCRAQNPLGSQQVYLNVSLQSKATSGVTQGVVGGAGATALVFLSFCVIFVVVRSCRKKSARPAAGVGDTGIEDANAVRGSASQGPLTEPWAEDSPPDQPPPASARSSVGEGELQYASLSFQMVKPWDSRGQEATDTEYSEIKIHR
Chain of Chromo domain-containing protein 1 (Saccharomyces cerevisiae (strain ATCC 204508 / S288c) (Baker's yeast)) (P32657 whole entry, the tested form may be a part): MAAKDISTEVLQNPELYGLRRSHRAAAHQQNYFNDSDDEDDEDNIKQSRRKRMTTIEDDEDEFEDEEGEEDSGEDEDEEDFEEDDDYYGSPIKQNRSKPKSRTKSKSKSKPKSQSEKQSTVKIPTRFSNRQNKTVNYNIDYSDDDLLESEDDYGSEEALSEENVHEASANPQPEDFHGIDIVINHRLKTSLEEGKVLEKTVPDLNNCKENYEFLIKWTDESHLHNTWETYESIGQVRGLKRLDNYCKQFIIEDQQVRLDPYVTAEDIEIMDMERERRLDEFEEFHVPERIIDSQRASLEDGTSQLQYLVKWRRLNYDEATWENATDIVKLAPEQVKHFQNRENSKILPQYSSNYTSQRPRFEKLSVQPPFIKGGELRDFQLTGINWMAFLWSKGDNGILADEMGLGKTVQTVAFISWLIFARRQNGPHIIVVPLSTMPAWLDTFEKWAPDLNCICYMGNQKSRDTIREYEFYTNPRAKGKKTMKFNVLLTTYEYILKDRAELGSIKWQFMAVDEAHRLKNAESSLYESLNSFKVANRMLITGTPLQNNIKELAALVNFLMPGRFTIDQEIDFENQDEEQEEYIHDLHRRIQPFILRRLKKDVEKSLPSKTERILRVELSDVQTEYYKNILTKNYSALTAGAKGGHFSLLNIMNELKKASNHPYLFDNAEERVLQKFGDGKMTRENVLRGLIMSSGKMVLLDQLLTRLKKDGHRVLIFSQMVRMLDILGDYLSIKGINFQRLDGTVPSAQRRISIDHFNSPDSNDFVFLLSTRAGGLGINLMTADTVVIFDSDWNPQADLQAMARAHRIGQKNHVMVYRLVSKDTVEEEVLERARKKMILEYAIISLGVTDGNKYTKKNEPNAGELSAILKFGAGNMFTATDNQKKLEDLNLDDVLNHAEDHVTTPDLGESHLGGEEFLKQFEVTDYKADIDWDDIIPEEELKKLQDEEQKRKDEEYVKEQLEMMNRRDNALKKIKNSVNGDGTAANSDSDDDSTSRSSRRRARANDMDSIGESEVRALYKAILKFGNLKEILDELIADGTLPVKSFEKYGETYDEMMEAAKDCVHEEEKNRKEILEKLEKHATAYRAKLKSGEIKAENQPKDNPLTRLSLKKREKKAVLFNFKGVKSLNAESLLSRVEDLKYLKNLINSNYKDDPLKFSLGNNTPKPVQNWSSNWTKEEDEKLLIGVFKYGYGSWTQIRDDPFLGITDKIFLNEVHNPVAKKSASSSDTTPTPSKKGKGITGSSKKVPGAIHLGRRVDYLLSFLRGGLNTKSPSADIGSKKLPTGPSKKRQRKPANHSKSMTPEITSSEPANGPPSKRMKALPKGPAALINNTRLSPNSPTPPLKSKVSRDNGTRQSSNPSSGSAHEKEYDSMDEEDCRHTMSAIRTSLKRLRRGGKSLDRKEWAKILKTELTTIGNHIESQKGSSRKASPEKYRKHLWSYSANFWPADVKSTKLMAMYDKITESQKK

For the compound `OC(COCc1ccccc1Cl)CN1CC(n2cccn2)C1` (stereo unspecified), the Percent Effect in [1] was 1.1%; in [2], -15.8%; in test [3] it was 3.43%; in test [4], -0.349%; in test [5] it was -1.5%; in test [6] it was 6.9%. In addition, the Percent Effect is 14.5% in [7]; 9.39% in [8]; 4.41% in test [9]; 0% in test [10]; -9.18% in test [11].

Take `O=C(C1COCCO1)N1CCN(Cc2ccc3c(c2)CCO3)CC1` (stereo unspecified): the Percent Effect is -1.12% in test [1]; -5.26% in test [2]; -0.262% in [3]; 5.55% in [4]; 1.21% in [5]; -2.52% in [6]. Further, the Percent Effect in test [7] is -0.0846%; in [8] it was -4.94%; in test [9] it was 3.45%; in test [10], 3.7%; in [11], -2.12%.

As for `O=S(=O)(Cc1ccccc1F)NCCN1CCOCC1`, the Percent Effect was -4.08% in test [1]; 8% in test [2]; -0.989% in test [3]; -5.08% in test [4]; -3.02% in test [5]; -1.04% in test [6]. For the same compound, the Percent Effect in [7] was 12.6%; in [8], -12.7%; in [9], -1.64%; in test [10], 6.17%; in [11] it was -1.76%.

`CCOCCCC(=O)NCc1cn2cc(Br)ccc2n1`: the Percent Effect in [1] is -1.32%; in [2], 7.89%; in [3] it was 1.23%; in test [4], -4.68%; in test [5], -1.66%; in test [6] it was 0%. Besides, the Percent Effect in [7] was 24.1%; in test [8], -9.79%; in test [9], 6.38%; in test [10] it was 15.6%; in test [11] it was -2.98%.

Take `Cc1cc(C)n(CC2CCCCN2CC(=O)Nc2cccnc2)n1` (stereo unspecified): the Percent Effect in test [1] was -6.69%; in [2], 13.3%; in test [3] it was -13.7%; in test [4] it was 36.3%; in test [5], 9.25%; in test [6], 12.5%. The Percent Effect in [7] is -1.74%; in [8] it was 6.67%; in test [9], 0.546%; in test [10], 16.1%; in test [11], -6.32%.

As to `COc1ccc2c(c1)C1(CCN(Cc3ccoc3)CC1)N(C)CC2`, the Percent Effect in test [1] is -1.9%; in test [2], 5.2%; in test [3], 2.57%; in test [4], 3.45%; in test [5] it was -0.0986%; in [6] it was -7.1%. The Percent Effect in test [7] was 20%; in test [8], -0.746%; in [9] it was -1.06%; in [10], 8.97%; in [11], -9.11%.

As to `Cc1ccc(CNCc2nnc3n2CCCC3C(F)(F)F)o1` (stereo unspecified), the Percent Effect in test [1] is -2.71%; in test [2] it was 5.33%; in [3], 2.9%; in test [4], -7.37%; in test [5], -6.13%; in [6] it was -3.12%. The Percent Effect in test [7] was 8.54%; in test [8] it was 11.4%; in test [9], 0.546%; in [10], 3.7%; in [11], -5.76%.

With `c1csc(-c2noc(CCCN3CCCC3Cn3cccn3)n2)c1` (stereo unspecified), the Percent Effect in test [1] is -4.94%; in [2], -13.5%; in [3] it was -5.55%; in test [4] it was 4.78%; in test [5] it was 0.849%; in test [6], -6.41%. In addition, the Percent Effect in test [7] is -1.98%; in test [8], 0.955%; in test [9] it was 4.43%; in test [10], 1.24%; in test [11] it was -1.71%.

As to `CC1CN(C)c2ccccc2CN1C(=O)c1ccncc1` (stereo unspecified), the Percent Effect in test [1] is -2.73%; in test [2], 13.7%; in test [3], 4.78%; in test [4], 21.6%; in [5], 3.53%; in test [6] it was 32.3%. Moreover, the Percent Effect in test [7] was 8.87%; in test [8], 1.93%; in test [9], 2.15%; in [10] it was 5%; in test [11], -3%.

For `Cc1cc(CN2CCN(C(=O)NC(C)Cn3ccnc3)CC2)no1` (stereo unspecified), the Percent Effect was -1.68% in test [1]; 5.26% in [2]; 3.31% in test [3]; 7.81% in test [4]; 3.38% in test [5]; 1.53% in test [6]. Further, the Percent Effect was -4.18% in [7]; 9.94% in test [8]; 3.43% in test [9]; 7.32% in [10]; -4.96% in test [11].

In the case of `Cc1noc(C)c1CCC(=O)N1CCN(CCn2cccn2)CC1`, the Percent Effect in test [1] was -5.39%; in [2] it was 21.9%; in test [3], -6.91%; in test [4], 19.6%; in test [5] it was 7.64%; in [6], 8.18%. For the same compound, the Percent Effect in test [7] was 8.52%; in test [8] it was 3.96%; in test [9] it was 3.23%; in test [10], 17.5%; in test [11], -5.67%.

The values are drawn from ChEMBL document CHEMBL3988442, “University of Dundee, Small-Polar-MMV Screening Library” (2021).
